{"source": "PubChem BioAssay AID686970", "about": "(National Center for Advancing Translational Sciences (NCATS), 2013)", "note": "The whole screen tested about 360,000 compounds, of which about 6,000 (1.7%) were called active. Where a call stands in place of a potency, no number is given. Another 8% or so got no clear call; they are omitted. Calls come from the whole dose curve; as a rule, active = well fitted cell-killing curve with a large enough effect; inconclusive = small, poorly fitted or top-dose-only effect, or effect the other way; inactive = flat fitted curve, though single readings scatter. For the sample, actives were picked, then their nearest neighbours and some compounds at random. Potency is the fitted concentration of half-maximal effect.", "data": [{"test": "qHTS for induction of synthetic lethality in tumor cells producing 2HG: qHTS for the HT-1080-NT fibrosarcoma cell line;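 note: NT is the 2HG producing partner of a matched IDH1 knockdown line; nearly all actives have a fitted effect of over 55% in size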", "conditions": "HT-1080-NT fibrosarcoma viability, CellTiter-Glo ATP luminescence, 48 h; series mostly up to 46.1 µM", "in_short": "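A 48-hour cytotoxicity screen used HT-1080-NT cells plated 2 hours before compound delivery. ATP-based CellTiter-Glo luminescence measured viability, normalized to DMSO and no-cell controls.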", "values": [{"molecule": "CCOC(=O)C1=CC[C@@H](c2ccccc2)N(S(=O)(=O)c2ccc(C)cc2)[C@H]1c1cccc(OC)c1", "Potency": "inactive"}, {"molecule": "Cc1cc(C)n2c(NCc3ccccc3)c(CC(C)C)nc2n1", "Potency": "inactive"}, {"molecule": "CCNC(=O)c1ccc(OCC(=O)Nc2ccc(F)cc2)c(OC)c1", "Potency": "inactive"}, {"molecule": "O=C(CCCN1CCc2[nH]c3ccc(F)cc3c2C1)c1ccc(F)cc1", "Potency": "18.4 µM (active)"}, {"molecule": "COc1ccc(CS(=O)/C(Cl)=C(/Cl)C(=O)Nc2ccc(OC)nc2)cc1", "note": "(stereo not drawn)", "Potency": "1.3 µM (active)"}, {"molecule": "O=C(O)c1cccc(NC(=O)c2cc(-c3cccc(Cl)c3)nc3ccccc23)c1", "Potency": "inactive"}, {"molecule": "Cc1nc2c(OCc3ccc(Cl)cc3Cl)cccn2c1N(C)CC1CC1", "Potency": "13 µM (active)"}, {"molecule": "O=C(COC(=O)c1ccc([N+](=O)[O-])cc1Cl)NC(=O)c1ccccc1", "Potency": "inactive"}, {"molecule": "COc1ccc(-c2cc(C)nc3nc(N)nn23)cc1", "Potency": "inactive"}, {"molecule": "COCc1cccc(-c2csc(C(O)c3ccc(F)cc3)n2)c1", "note": "(stereo not drawn)", "Potency": "inactive"}, {"molecule": "CCOC(=O)c1cc2cc(OC)ccc2n1C1CCN(C)CC1", "Potency": "inactive"}, {"molecule": "COc1ccc(Nc2cc(Sc3ccc(OC)cc3)ncn2)cc1", "Potency": "inactive"}, {"molecule": "CCCCCCNC(=O)O[C@]12C[C@@H](C(=O)OC)[C@@H](C(=O)OC)C[C@@]1(O)CN(S(=O)(=O)c1ccc(C)cc1)C2", "Potency": "inactive"}, {"molecule": "CCCCNC(=O)C[C@@H]1C[C@@]2(C(=O)OC)CC(C)(C)CC=C2N(Cc2ccco2)C1=O", "Potency": "inactive"}, {"molecule": "CN1OC[C@@H]2CN(C(=O)c3ccc(-c4ccccc4)cc3)[C@H](c3ccc(-c4cccc(F)c4)cc3)C[C@@H]21", "Potency": "inactive"}, {"molecule": "CCC(=O)N1Cc2cc(C(=O)NCc3cccc(F)c3)nc(-c3cccc(C4=CCCC4)c3)c2[C@H]1CCO", "Potency": "inactive"}, {"molecule": "CC1CC(C)CN(CCCNC(=O)Cn2ncc3c([nH]c4ccccc43)c2=O)C1", "note": "(stereo not drawn)", "Potency": "inactive"}, {"molecule": "COc1ccc(-c2cc(C(=O)NCCCN3CCOCC3)no2)cc1", "Potency": "inactive"}, {"molecule": "COc1ccccc1NC(=O)C1CCCN1S(=O)(=O)c1ccc(Cl)cc1", "note": "(stereo not drawn)", "Potency": "inactive"}, {"molecule": "O=C1Nc2ccccc2NC(c2ccc3c(c2)OCO3)=C1N(Cc1ccc(F)cc1)C(=O)c1ccco1", "Potency": "inactive"}, {"molecule": "O=C1NC[C@H](CCCCN2C[C@H](Cc3ccc(O)cc3)N(CCc3ccccc3)C(=O)C2=O)N(CCc2ccccc2)C1=O", "Potency": "inactive"}, {"molecule": "COc1ccccc1NC(=O)COC(=O)COc1ccccc1F", "Potency": "inactive"}, {"molecule": "O=C(CSc1nc2cccc(F)c2c(=O)n1-c1ccccc1)Nc1ccc2c(c1)CCC2", "Potency": "inactive"}, {"molecule": "O=C(Nc1ccc(F)cc1)C(CCc1ccccc1)N1CCN(CC(=O)N2CCCC2)CC1", "note": "(stereo not drawn)", "Potency": "inactive"}, {"molecule": "NC1=CC(=O)C(=O)c2cccnc21", "Potency": "25.9 µM (active)"}, {"molecule": "CN(C)c1ccc(C2N(C)C(=O)c3ccccc3N2C)cc1", "note": "(stereo not drawn)", "Potency": "inactive"}, {"molecule": "C[C@@H](NC(=O)OC(C)(C)C)c1nnc(S(=O)(=O)Cc2ccccc2)o1", "Potency": "16.4 µM (active)"}, {"molecule": "CSc1nnc(NC(=O)c2nc(S(=O)(=O)Cc3ccc(C)cc3)ncc2Cl)s1", "Potency": "7.31 µM (active)"}, {"molecule": "CO[C@@H]1CN(C)C(=O)c2cc(NC(=O)Nc3cc(F)ccc3F)ccc2OC[C@H](C)N(C(=O)c2ccccn2)C[C@@H]1C", "Potency": "inactive"}, {"molecule": "Nc1ncnc2c1ncn2[C@@H]1O[C@H](C(=O)NCC(F)(F)F)[C@@H](O)[C@H]1O", "Potency": "inactive"}, {"molecule": "COc1cccc(/C=N/NC(=O)c2[nH]nc3c2CCc2ccccc2-3)c1O", "Potency": "2.59 µM (active)"}, {"molecule": "Cc1cc(C)n(CC(O)CN(c2ccccc2)S(=O)(=O)c2ccc3ccccc3c2)n1", "note": "(stereo not drawn)", "Potency": "inactive"}, {"molecule": "CC(C)c1nccn1S(=O)(=O)c1cc([N+](=O)[O-])ccc1Cl", "Potency": "inactive"}, {"molecule": "Cc1ccn2c(-c3csc(Nc4ccc(C(=O)O)cc4)n3)c(C)nc2c1", "Potency": "inactive"}, {"molecule": "COc1ccc(CN2C(=O)C(CC(=O)NC3CCCCC3)CC(C(=O)N3CCOCC3)=C2C)cc1", "note": "(stereo not drawn)", "Potency": "inactive"}, {"molecule": "C[C@H]1CN([C@@H](C)CO)C(=O)c2cc(-c3ccccc3F)cnc2O[C@H]1CN(C)C(=O)C1CCOCC1", "Potency": "inactive"}, {"molecule": "O=C(Nc1cc(C(F)(F)F)ccc1Cl)C(=O)N1CCCCC1", "Potency": "inactive"}, {"molecule": "Cc1cccc(CN2CCC(CNC(=O)Nc3ccc(F)c(Cl)c3)CC2)c1", "Potency": "16.4 µM (active)"}, {"molecule": "CC(C)[C@H](NC(=O)c1ccccc1F)C(=O)Nc1cccc(S(=O)(=O)N2CCOCC2)c1", "Potency": "inactive"}, {"molecule": "CCOc1ccc(NC(=O)CSc2nnc3c(n2)[nH]c2ccc(S(=O)(=O)N4CCOCC4)cc23)cc1", "Potency": "inactive"}, {"molecule": "O=C(CSc1ccc(Cl)cc1)NC1CC1", "Potency": "inactive"}, {"molecule": "CCCCOc1ccc(NC(=O)CSCC(=O)OCC)cc1", "Potency": "inactive"}, {"molecule": "CSc1ncnc2c1ncn2CCCNCC(C)c1ccccc1", "note": "(stereo not drawn)", "Potency": "inactive"}, {"molecule": "COc1ccc(/C=C(\\C#N)c2c[nH]c3ccccc23)cc1", "Potency": "0.411 µM (active)"}, {"molecule": "COc1ccc(/C=C2\\CCc3ccccc3C2=O)c(OC)c1OC", "Potency": "inactive"}, {"molecule": "Nc1nnc(SCC(=O)Nc2ccc3nc(SCC(=O)Nc4ccccc4)sc3c2)s1", "Potency": "inactive"}, {"molecule": "CC(=O)Nc1ccc(NC(=O)CCCNC(=O)c2ccc(Cl)cc2)cc1", "Potency": "inactive"}, {"molecule": "Cc1ccc(-c2nn(-c3ccccc3)cc2C(=O)NCCCN2CCCC2=O)cc1", "Potency": "inactive"}, {"molecule": "C[C@@H]1Cn2cnc(C(=O)Nc3ccc(CNC(=O)OC(C)(C)C)cc3)c2C(=O)N1", "Potency": "inactive"}, {"molecule": "CN(Cc1c(F)cccc1Cl)C(=O)COC(=O)Cn1cnc2ccccc2c1=O", "Potency": "inactive"}, {"molecule": "CC(C)(O)C1=C[N+](=O)CC=C1", "Potency": "inactive"}, {"molecule": "COc1cccc(-n2c(SCC(=O)NC3CCCCC3)nc3n[nH]c(C)c3c2=N)c1", "Potency": "14.6 µM (active)"}, {"molecule": "O=C(Nc1ccccc1)c1nnsc1S(=O)(=O)c1ccc(Cl)cc1", "Potency": "20.6 µM (active)"}, {"molecule": "COC(=O)C[C@@H]1C=C[C@@H](NC(=O)c2cccnc2)[C@@H](CO)O1", "Potency": "inactive"}, {"molecule": "CCCc1ccc(S(=O)(=O)N2CCN(C(=O)c3cc(C)on3)CC2)cc1", "Potency": "inactive"}, {"molecule": "COC(=O)[C@]12CCCCC=C1N(Cc1ccc3c(c1)OCO3)C(=O)[C@H](CC(=O)NCc1cccs1)C2", "Potency": "inactive"}, {"molecule": "Cc1cc2nc(-c3ccc(F)cc3)c(Cc3ccsc3)n2c(C)c1Br", "Potency": "inactive"}, {"molecule": "O=[N+]([O-])c1ccccc1NCc1ccccc1Cl", "Potency": "inactive"}, {"molecule": "N#Cc1cccc(NC(=O)c2cc(C3CCCCN3C(=O)CCc3ccccc3)on2)c1", "note": "(stereo not drawn)", "Potency": "inactive"}, {"molecule": "CC(=NNC(=S)N1CCCCCC1)c1ccccn1", "Potency": "inactive"}, {"molecule": "O=C(C(=O)N1CCN(c2ccccc2)CC1)c1ccc2c(c1)OCO2", "Potency": "inactive"}, {"molecule": "CCNC(=S)Nc1ccc2c(c1)c(=O)n(C)n2Cc1ccc(Cl)cc1", "Potency": "inactive"}, {"molecule": "CC(=O)Nc1ccc(S(=O)(=O)N(C)c2nc3ccccc3nc2Cl)cc1", "Potency": "inactive"}]}]}
